From ChEMBL document CHEMBL3433997, “St. Jude Leishmania screening dataset” (2016)

Tests used:
Type in all cases: functional
[1] = target: Solute carrier family 2, facilitated glucose transporter member 1 (Homo sapiens) (UniProt P11166); experiment: ST_JUDE_LEISH: Cytotoxicity at 2uM final concentration against transgenic Leishmania Mexicana promastigotes LmGLUT1 that are glucose transport deficient and complemented with the human glucose transporter GLUT1. Activity is measured by DNA content using SYBR green in vitro
[2] = target: Hexose transporter 1 (Plasmodium falciparum) (UniProt O97467); experiment: ST_JUDE_LEISH: Cytotoxicity at 2uM final concentration against transgenic Leishmania Mexicana promastigotes LmPfHT that are glucose transport deficient and complemented with the Plasmodium falciparum hexose transporter. Activity is measured by DNA content using SYBR green in vitro
[3] = target: Glucose transporter (Leishmania mexicana) (UniProt O61059); experiment: ST_JUDE_LEISH: Cytotoxicity at 2uM final concentration against transgenic Leishmania Mexicana promastigotes LmGT2 that are glucose transport deficient and complemented with the L. Mexicana glucose transporter 2. Activity is measured by DNA content using SYBR green in vitro

Solute carrier family 2, facilitated glucose transporter member 1 (Homo sapiens), sequence (P11166 whole entry): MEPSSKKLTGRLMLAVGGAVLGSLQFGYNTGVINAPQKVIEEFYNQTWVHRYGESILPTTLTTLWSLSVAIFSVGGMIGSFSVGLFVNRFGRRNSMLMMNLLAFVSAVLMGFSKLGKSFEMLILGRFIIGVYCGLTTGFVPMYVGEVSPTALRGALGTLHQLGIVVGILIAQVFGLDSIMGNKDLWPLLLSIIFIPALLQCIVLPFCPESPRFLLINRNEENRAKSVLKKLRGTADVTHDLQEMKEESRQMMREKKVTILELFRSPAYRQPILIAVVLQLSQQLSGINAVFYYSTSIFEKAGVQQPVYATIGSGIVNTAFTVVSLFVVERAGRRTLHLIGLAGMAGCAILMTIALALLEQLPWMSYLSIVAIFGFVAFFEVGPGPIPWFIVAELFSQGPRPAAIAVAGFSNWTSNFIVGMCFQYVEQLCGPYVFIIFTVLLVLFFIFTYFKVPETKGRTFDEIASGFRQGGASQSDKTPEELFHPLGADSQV

| SMILES | inhibition [1] [%] | inhibition [2] [%] | inhibition [3] [%] |
| --- | --- | --- | --- |
| Cc1[nH]c(C)c(-c2ccc(OCc3ccccc3)cc2)c(=O)c1Br | 5.62 | 1.22 | -2.04 |
| CN1CCC[C@H]1COc1ccc(CN2CC[C@H](NC(=O)c3ccc(Cl)c(Cl)c3)C2)c2ccccc12 | 9.64 | 8.86 | 6.54 |
| CCc1cn2c3c(cc(C(=O)N[C@@H](Cc4cccc(Cl)c4)[C@H](O)CNC4CC4)cc13)N(C)S(=O)(=O)CC2 | -0.47 | -1.46 | -2.88 |
| CCN(CC)c1ccc(C(c2ccc(N(CC)CC)cc2)c2ccc([N+](=O)[O-])cc2)cc1 | 15.3 | 10.4 | 8.28 |
| Cc1cc(OCCCN2CCC(NC(=O)c3ccc(Br)cc3)C2)c2ccccc2n1 (centres undefined) | 24.3 | 19.2 | 13.4 |
| Clc1ccc(OCc2ccccc2)c(-c2nc(-c3nc4ccc(Cl)cc4[nH]3)cs2)c1 | 3.08 | 2.99 | 3.09 |
| COc1ccccc1C1CCN(CCCCNC(=O)c2ccc(NC(=O)c3ccc(Cl)cc3)cc2)CC1 | 1.27 | 3.41 | 2.05 |
| CC(Cl)=CCc1c(C)nc2c(ccc3ccccc32)c1O | 4.44 | 3.06 | 3.58 |
| COc1ccccc1-n1c(SCC(=O)Nc2ccccc2F)nc2cccnc21 | 2.95 | 1.38 | 2.25 |
| COc1cccc2c(NCc3ccccc3)nc(NCCCN3CCCCC3C)nc12 (centres undefined) | 67.7 | 50.8 | 13.1 |
| ON=C1CCc2cc(-c3nc(-c4ccc(OCCN5CCCCC5)cc4)[nH]c3-c3ccncc3)ccc21 | -1.78 | -1.49 | -1.7 |
| O=C(Nc1ccc2c(c1)CCN(C1CCC1)CC2)c1ccc(-n2ccnc2)cn1 | 1.81 | 2.97 | 2.28 |
| COc1cccc(CNC(=O)c2cnc(N3CCN(c4ccncc4)CC3)c(Cl)c2)c1 | 18 | 23.8 | 10.9 |
| Cc1cc(NCC2CCN(CC3CCCCC3)C2)nc(Nc2ccc(Br)cc2)n1 (centres undefined) | 8.49 | 7.88 | 3.47 |
| Nc1c2c(nc3ccc(NC(=O)CCCc4ccccc4)cc13)CCCC2 | 1.07 | 1.78 | 0.12 |
| CCOc1ccc2c(c1)N(C(=O)C=Cc1ccccc1)C(C)(C)c1ssc(=S)c1-2 | 0.5 | 0.43 | 0.85 |
| COc1ccc(Nc2ccnc3cc(-c4ccccn4)ccc23)cc1OC | 1.2 | 0.73 | -0.54 |

| SMILES | inhibition [1] [%] | inhibition [2] [%] | inhibition [3] [%] |
| --- | --- | --- | --- |
| O=C(Nc1ccc(S(=O)(=O)N2CCCCC2)cc1)c1cc(-c2cc(Cl)ccc2O)n[nH]1 | 6.03 | 6.9 | 4.71 |
| CCOc1ccc(N2C(N)=NC(N)=NC2(C)C)cc1 | 4.38 | 3.86 | 4.06 |
| Cc1cc(C(=O)Nc2ccc(OCc3ccccc3)cc2)on1 | -1.56 | -2.29 | 0.64 |
| O=C(Cc1c[nH]cn1)Nc1ccc(-c2ccc(-c3nc4cc(C(F)(F)F)ccc4[nH]3)s2)cc1 | -0.37 | -0.36 | -0.01 |
| CCCCCCCn1c2c(c(=N)c3c1CCC3)CCCC2 | 92 | 90.8 | 80.1 |
| O=C(Nc1cccc(OC2CCN(Cc3ccc(F)cc3)CC2)c1)c1ccc(C(F)(F)F)cc1 | 0.28 | 0.67 | 0.79 |
| O=C(NC1CCN(CCCc2ccccc2)CC1)c1ccc(-c2cccc(C(F)(F)F)c2)s1 | 1.95 | 1.23 | 3.77 |
| CC(C)C[C@H](NC(=O)c1cc(-c2ccc(F)cc2)no1)C(=O)O.CC(C)C[C@H](NC(=O)c1conc1-c1ccc(F)cc1)C(=O)O | 1.19 | 2.32 | 2.96 |
| O=[N+]([O-])c1cccc(/C=N/Nc2ccnc3cc(F)ccc23)c1 | 1.98 | 2.39 | 1.01 |
| Cc1ccc2nc(-c3ccc(C(=O)NC4CCN(Cc5ccccc5)CC4)s3)[nH]c2c1 | -1.39 | 1.8 | 1.22 |
| N=C(N)Nc1nc(-c2cccc(NC(=O)NCc3cccc4ccccc34)c2)cs1 | 1.1 | -0.38 | 0.66 |
| O=C1CCCN1CCCNCc1ccc(-c2ccc(-c3nc4cc(C(F)(F)F)ccc4[nH]3)s2)cc1 | 4.04 | 1.98 | 3.27 |
| CCOc1ccc2[nH]c(C)cc(=NN=Cc3ccccc3Cl)c2c1 | 12.3 | 8.94 | 5.71 |
| Cc1ccccc1C1CCN(C2CCC(NC(=O)/C=C/c3c[nH]c4ccccc34)CC2)CC1 (centres undefined) | 2.31 | 0.84 | -0.41 |
| Fc1cccc(Nc2nc(NCc3ccc(OCc4ccccc4)cc3)nc(Nc3cccc(F)c3)n2)c1 | 11.8 | 9.09 | 8.22 |
| CS(=O)(=O)Cc1ccc(Nc2ncc(Cl)c(Nc3cccnc3C(N)=O)n2)cc1 | 28.2 | 32.1 | 23 |
